Test results taken from the supplement of paper PMC4022240.
± gives the standard deviation.

B1: Unmod H1 variant A S G S F K L N K K A A S (peptide)
chain: ASGSFKLNKKAAS
B2: Unmod H1 variant K A K K A G A A K A K K P (peptide)
chain: KAKKAGAAKAKKP
B3: Unmod H1 variant A A G A K K A K S P K K A (peptide)
chain: AAGAKKAKSPKKA
B4: Unmod H1 variant K P K K A T G A A T P K K (peptide)
chain: KPKKATGAATPKK
B5: Unmod H1 variant E K N N S R I K L G L K S (peptide)
chain: EKNNSRIKLGLKS
B6: Unmod H1 variant T P K K S A K K T P K K A (peptide)
chain: TPKKSAKKTPKKA
B7: Unmod H1 variant P K K A K K P A A A A G A (peptide)
chain: PKKAKKPAAAAGA
B8: Unmod H1 variant T L V Q T K G T G A S G S (peptide)
chain: TLVQTKGTGASGS
B9: Unmod H1 variant K A A S G E A K P K A K K (peptide)
chain: KAASGEAKPKAKK
B10: Unmod H1 variant A K K P A G A A K K P K K (peptide)
chain: AKKPAGAAKKPKK

Biological target: T1, HaloTag-ATRX ADD domain (163-292)
T1 chain: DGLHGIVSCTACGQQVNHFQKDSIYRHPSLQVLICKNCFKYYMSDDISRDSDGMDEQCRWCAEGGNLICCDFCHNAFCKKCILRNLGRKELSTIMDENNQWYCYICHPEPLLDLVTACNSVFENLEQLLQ
Experiment: peptide microarray binding signal (635 nm), min-max normalized on array (fraction of array maximum); higher = stronger binding
Conditions: peptide region: Unmod H1 variant; binder concentration: 50 nM
In short: (§1)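 Triplicate spots of histone 13-mer peptide–cellulose conjugates with a Cy3 tracer were printed on nitrocellulose and probed for 1 h at 4°C with biotin-labelled HaloTag reader fusions (10 nM to 1 μM) plus streptavidin-Alexa Fluor 647 or rabbit histone antibodies (1:10,000 to 1:2,000) plus anti-rabbit Alexa 647. An Axon GenePix 4000B read the 635 nm channel. Binding signal is the spot-triplicate mean intensity after min-max scaling within each library.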

Binder | peptide microarray binding signal
B1 | 0.0207 ± 0.0013
B2 | 0.01282 ± 3.1e-05
B3 | 0.0119 ± 0.00059
B4 | 0.00674 ± 0.0014
B5 | 0.0196 ± 0.00022
B6 | 0.0108 ± 0.0035
B7 | 0.0116 ± 7.8e-05
B8 | 0.0308 ± 0.012
B9 | 0.0252 ± 0.0022
B10 | 0.00931 ± 0.00023

Same assay, conditions: peptide region: Unmod H1 variant; binder concentration: 500 nM

Binder | peptide microarray binding signal
B1 | 0.00791 ± 0.00049
B2 | 0.0114 ± 0.00065
B3 | 0.01348 ± 5.3e-05
B4 | 0.00957 ± 0.00063
B5 | 0.0155 ± 0.00098
B6 | 0.0104 ± 0.0011
B7 | 0.00771 ± 0.00013
B8 | 0.0171 ± 0.0029
B9 | 0.0245 ± 0.0017
B10 | 0.00786 ± 0.00022

Biological target: HaloTag-ING2 PHD (mouse Ing2 200-280)
Experiment: as above
Conditions: peptide region: Unmod H1 variant; binder concentration: 10 nM
In short: as §1

Binder | peptide microarray binding signal
B1 | 0.00233 ± 5.8e-05
B2 | 0.00424 ± 5.8e-05
B3 | 0.003342 ± 1.8e-05
B4 | 0.003939 ± 2.1e-05
B5 | 0.00585 ± 0.0006
B6 | 0.00322 ± 4.7e-05
B7 | 0.00322 ± 4.7e-05
B8 | 0.00734 ± 0.00017
B9 | 0.007579 ± 5.8e-05
B10 | 0.003103 ± 3e-05

Same assay, conditions: peptide region: Unmod H1 variant; binder concentration: 100 nM

Binder | peptide microarray binding signal
B1 | 0.00425 ± 7.2e-05
B2 | 0.00935 ± 0.00021
B3 | 0.00999 ± 0.0011
B4 | 0.00893 ± 0.00084
B5 | 0.0201 ± 0.0018
B6 | 0.0121 ± 0.0049
B7 | 0.00652 ± 0.00013
B8 | 0.0165 ± 0.00046
B9 | 0.0113 ± 0.0012
B10 | 0.00765 ± 0.00058

Biological target: anti-H3K4me3 antibody ab8580
Experiment: as above
Conditions: peptide region: Unmod H1 variant; binder concentration: 1:2,000 dilution
In short: as §1

Binder | peptide microarray binding signal
B1 | 0.00132 ± 0.0003
B2 | 0.000906 ± 2.4e-05
B3 | 0.00068 ± 1.9e-05
B4 | 0.000925 ± 2.1e-05
B5 | 0.00196 ± 0.00038
B6 | 0.000812 ± 4.4e-05
B7 | 0.000736 ± 1.2e-05
B8 | 0.00255 ± 9.7e-05
B9 | 0.000831 ± 4.9e-05
B10 | 0.0006041 ± 5.8e-06

Same assay, conditions: peptide region: Unmod H1 variant; binder concentration: 1:10,000 dilution

Binder | peptide microarray binding signal
B1 | 0.000913 ± 1.6e-05
B2 | 0.00148 ± 2.9e-05
B3 | 0.00143 ± 2.4e-05
B4 | 0.00171 ± 5.9e-05
B5 | 0.00137 ± 4.9e-05
B6 | 0.00137 ± 4.9e-05
B7 | 0.001541 ± 1.5e-05
B8 | 0.00388 ± 0.00013
B9 | 0.00171 ± 4.3e-05
B10 | 0.00217 ± 0.0002

Biological target: anti-H3K9me3 antibody ab8898
Experiment: as above
Conditions: peptide region: Unmod H1 variant; binder concentration: 1:2,000 dilution
In short: as §1

Binder | peptide microarray binding signal
B1 | 0.000257 ± 2.7e-06
B2 | 0.000423 ± 8.2e-06
B3 | 0.0004379 ± 4.2e-06
B4 | 0.000408 ± 1.2e-05
B5 | 0.000317 ± 5.6e-06
B6 | 0.000287 ± 1.1e-05
B7 | 0.000483 ± 9.2e-06
B8 | 0.0019 ± 0.00012
B9 | 0.000483 ± 1.7e-05
B10 | 0.000423 ± 8.2e-06

Same assay, conditions: peptide region: Unmod H1 variant; binder concentration: 1:10,000 dilution

Binder | peptide microarray binding signal
B1 | 0.00075 ± 1.6e-05
B2 | 0.00075 ± 7.9e-06
B3 | 0.00115
B4 | 0.00121 ± 2.4e-05
B5 | 0.00098
B6 | 0.000865 ± 9e-06
B7 | 0.00098
B8 | 0.00231 ± 7.5e-05
B9 | 0.001211 ± 1.2e-05
B10 | 0.00104 ± 1.1e-05
